# Source: publication PMC7819943, “Rice protein-binding microarrays: a tool to detect cis-acting elements near promoter regions in rice”
# In all, about 68,000 sequences were measured (“fluorescence intensity (a.u.)”: median about 9,100, highest 2% from about 16,000 on). The sample holds the highest values, similar sequences and a random draw of the others, so the mix is not that of the screen.
# Target: OsWRKY34 (Oryza sativa, UniProt Q0JBA9 1-250)
# Test: protein-binding microarray (RPBM); PBS, 2% BSA, 51.3 ng/ul salmon testes DNA, 50 uM zinc acetate, 200 nM TF, 25 C, 1 h; high values mean tight binding
# Settings: protein: recombinant; tags: N-terminal polyhistidine and DsRed monomer fusion (pET32a); label: CyDye5-dUTP incorporated in the synthesized complementary strand; 3' TTTTT single-stranded linker to array surface; dsDNA, one strand shown
# Outline: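 Ni–NTA purification followed expression in E. coli BL21-CodonPlus of transcription factors fused N-terminally to a polyhistidine tag and DsRed. At 200 nM in PBS with 2% BSA, salmon testes DNA and 50 µM zinc acetate, the protein was incubated for 1 h at 25 °C with a custom Agilent array that had been primer-extended with Cy5-dUTP and blocked with 2% BSA. After washing, the array was read on an Axon 4000B scanner. The binding signal is per-feature fluorescence intensity in arbitrary units.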
# OsWRKY34, sequence (Q0JBA9 entry or part of it): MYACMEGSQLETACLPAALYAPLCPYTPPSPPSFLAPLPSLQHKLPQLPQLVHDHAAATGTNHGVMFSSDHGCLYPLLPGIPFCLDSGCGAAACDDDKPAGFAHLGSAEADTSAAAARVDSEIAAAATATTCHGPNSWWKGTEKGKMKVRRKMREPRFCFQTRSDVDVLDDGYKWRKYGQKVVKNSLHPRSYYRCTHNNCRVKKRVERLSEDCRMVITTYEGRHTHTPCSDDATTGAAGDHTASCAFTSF
row,Sequence,binding signal
1,GGATCGCGTGGTTTGTGTCGTGTCTTTGCATACGGCGACACGGAGTCACCTAGTGCAG,8300 fluorescence intensity (a.u.)
2,GAGACTAATTCCGACCTTGACCAAACCAAACCCTACCAAACGGAGTCACCTAGTGCAG,9200 fluorescence intensity (a.u.)
3,ATGGTCAAACATGTGAGAAAAAGTCAACGGCGTCATCTATCGGAGTCACCTAGTGCAG,19600 fluorescence intensity (a.u.)
4,ATTGACTTTTTTAAAAATGTTTGACCATTCGTCTTATTCACGGAGTCACCTAGTGCAG,9010 fluorescence intensity (a.u.)
5,GTGGGGTCGGGTACTCGCGTGGGCCCACCTGGCCGGTCAACGGAGTCACCTAGTGCAG,10200 fluorescence intensity (a.u.)
6,GTTTTCTTTCTTTTTTTTTTCCACCTGTCGCACTGTACATCGGAGTCACCTAGTGCAG,11800 fluorescence intensity (a.u.)
7,TCCTCTTGCAAAAAAAACACACACACACACGCACACAACTCGGAGTCACCTAGTGCAG,10200 fluorescence intensity (a.u.)
8,GGGCGACAAGCACGCGTATACCCATCTATCATCCCGCTCCCGGAGTCACCTAGTGCAG,8390 fluorescence intensity (a.u.)
9,TATTAGTGTTTTATTTTCACCGGTTAATATTTTTGTTCTTCGGAGTCACCTAGTGCAG,8880 fluorescence intensity (a.u.)
10,TTTTTTTATTCGTGTCTGAAAATCATTTCCGATATCCGGTCGGAGTCACCTAGTGCAG,8470 fluorescence intensity (a.u.)
11,ATCGAATGGTTGGTTCGGTTTGGTTTTGATTGATCGATATCGGAGTCACCTAGTGCAG,22300 fluorescence intensity (a.u.)
12,CCCGGCCTTAGCATACTATTATTTTAGCACTAATCTTAACCGGAGTCACCTAGTGCAG,9300 fluorescence intensity (a.u.)
13,CCCACGCGCCCACTTTGACCGACCCATCGATCGATCACGACGGAGTCACCTAGTGCAG,14300 fluorescence intensity (a.u.)
14,GACCATTATGTTAACTTGGATTAGGGGTAGGCTAGAGATTCGGAGTCACCTAGTGCAG,11000 fluorescence intensity (a.u.)
15,TTTTTAATAGATAACGTCGTTGACTTTTTCTCACATGTTTCGGAGTCACCTAGTGCAG,25600 fluorescence intensity (a.u.)
16,CTTTTGCACTCGAGATATTTCATCAGTTCTTGCCATTTCACGGAGTCACCTAGTGCAG,16500 fluorescence intensity (a.u.)
17,TAAGATGTTTTGACTTTGGTCAAAGTCAAACTACTTTGAGCGGAGTCACCTAGTGCAG,13200 fluorescence intensity (a.u.)
18,AGTGTTTGGTTTGAGGAGGACTAGTGGGGTGGTTTTTTGACGGAGTCACCTAGTGCAG,13900 fluorescence intensity (a.u.)
19,TCCGTCTGTCTATAGCTACTATTAAAGGAGGGGAGGCTCTCGGAGTCACCTAGTGCAG,8130 fluorescence intensity (a.u.)
20,TTGACGCCGTTGACTTTTCTAAACATATTTGACTATTCGTCGGAGTCACCTAGTGCAG,22300 fluorescence intensity (a.u.)
21,CCGCTGTTATTCCCTTTGTTGTTTTTTCTCAAGTAAATTTCGGAGTCACCTAGTGCAG,13200 fluorescence intensity (a.u.)

row,Sequence,binding signal
1,GTGTGTGCCTCCTTTTCTCTTCTTCAGTTTTCAACTCAAACGGAGTCACCTAGTGCAG,9440 fluorescence intensity (a.u.)
2,GCTCCGTCTTCCTGCTCCAGCCGCTCGCCATAGCCCACTGCGGAGTCACCTAGTGCAG,11100 fluorescence intensity (a.u.)
3,TCTGTCTATCCTTTGTAAAGTCACTTGCCCTTGCATTACTCGGAGTCACCTAGTGCAG,16500 fluorescence intensity (a.u.)
4,GGTTTCGGTCTCGGTTTTTTCGGTTCGGTTCTTCGGTTCGCGGAGTCACCTAGTGCAG,9660 fluorescence intensity (a.u.)
5,GCCGGCTAAACTGGCTTATTGTACTTGCTCTTACTTGACTCGGAGTCACCTAGTGCAG,9430 fluorescence intensity (a.u.)
6,TATCGTCCGGTGCTCCTCGTCCATGTCAACAGCTACCATACGGAGTCACCTAGTGCAG,9850 fluorescence intensity (a.u.)
7,CTTTTTTTTGATTTTTTTTATTTGTGGTTTGGATGTTTTTCGGAGTCACCTAGTGCAG,9280 fluorescence intensity (a.u.)
8,TCCGTTTTGCCGTTGGGCTAGCTTAGCTTGTTTTTTTTTTCGGAGTCACCTAGTGCAG,12000 fluorescence intensity (a.u.)
9,GTTTCCATTTATCTGTTCGCAGTCAGTTCCAAGAAGTACCCGGAGTCACCTAGTGCAG,8340 fluorescence intensity (a.u.)
10,CGTTCCACCGCCGCGCCTCTTCCCCGCCCCGATCGGCTGCCGGAGTCACCTAGTGCAG,8810 fluorescence intensity (a.u.)
11,TGCGTTTATTTATACCGTTGTCCTCGCGTACTGTTTTATTCGGAGTCACCTAGTGCAG,19400 fluorescence intensity (a.u.)
12,GATAACATGTTGTAGTCTTCCAGGGGTGGGTGTTAGCTGTCGGAGTCACCTAGTGCAG,16700 fluorescence intensity (a.u.)
13,AGGTTCACAATCTATCCGACTTTTGATTTTCTTTCAATTCCGGAGTCACCTAGTGCAG,9110 fluorescence intensity (a.u.)
14,GGTAGACGGCGTCGTACCCGTCCTCCTCGCCGGACCGCATCGGAGTCACCTAGTGCAG,8840 fluorescence intensity (a.u.)
15,GCCTCGACATGCGCGTCCGATTTATCCCCTTTTTTTTTTTCGGAGTCACCTAGTGCAG,8470 fluorescence intensity (a.u.)
16,AAGTGGGTGAGTCCAATAGGTGTGCACGTGAGGGGAGGGGCGGAGTCACCTAGTGCAG,10500 fluorescence intensity (a.u.)
17,CGGTTGCTCCTTTGCCTAATCACTCAATTCCAGTAACTTTCGGAGTCACCTAGTGCAG,8760 fluorescence intensity (a.u.)
18,TTGGATCGTTTGCTTTTCTTTGCCTTTCTTTTGGATTTCTCGGAGTCACCTAGTGCAG,11700 fluorescence intensity (a.u.)
19,CATTTTTTTAGCTTGTTCTTCCTTGTGTCACAAACATTTCCGGAGTCACCTAGTGCAG,11300 fluorescence intensity (a.u.)
20,TAAGATAAACGGTCAAACATTTGCTAAAAAGTCAACGGTGCGGAGTCACCTAGTGCAG,17300 fluorescence intensity (a.u.)
21,TGTGTTGGATCGGTTGGACGCGCTCACTCGGTTTGGTTTGCGGAGTCACCTAGTGCAG,9730 fluorescence intensity (a.u.)

row,Sequence,binding signal
1,CGGAGGGAGGCGGAGGCGGTGGTGGTGGTGGTGGTGCCGGCGGAGTCACCTAGTGCAG,12500 fluorescence intensity (a.u.)
2,CTCTCACACCGTGCCATATCCCGAACATCCCTTGATCGAACGGAGTCACCTAGTGCAG,9530 fluorescence intensity (a.u.)
3,ACGAACGGTCAAACATGTGCTAAAAAGTCAACGGTGTCAACGGAGTCACCTAGTGCAG,15900 fluorescence intensity (a.u.)
4,TGTTTTTTCCTTTTTTTTTCTTTTCTTTTTCTCTCTTCCCCGGAGTCACCTAGTGCAG,8200 fluorescence intensity (a.u.)
5,TCGCTCTCGTTGGATTCGGTTTGGTTTGGTTTGGGCCATGCGGAGTCACCTAGTGCAG,18700 fluorescence intensity (a.u.)
6,TGCTAAAAAGTCAACGGTGTCAAACATTTCGAAACGGAGGCGGAGTCACCTAGTGCAG,10900 fluorescence intensity (a.u.)
7,CTCGATTGCGTGTTGTAGATTTTGTGTTTTTGTTCTTGCGCGGAGTCACCTAGTGCAG,8030 fluorescence intensity (a.u.)
8,TATTTTTTGGTTGTCCTTTGTTTTTTTAAAAAATATTTGTCGGAGTCACCTAGTGCAG,8170 fluorescence intensity (a.u.)
9,ATAGATGACGCTGTTGATTTTTTTCTCACATGTTTGACCACGGAGTCACCTAGTGCAG,10400 fluorescence intensity (a.u.)
10,CATGGAGGGAGGGAGGGAGGCGGAAGCGGAGGCGTGGGAGCGGAGTCACCTAGTGCAG,9980 fluorescence intensity (a.u.)
11,CCCTATCCATTAATTACTCGCTTCGTGGTCGGAATCCATGCGGAGTCACCTAGTGCAG,8200 fluorescence intensity (a.u.)
12,CACACTATAGCTAGTACTAGTACTAGTACTACTTAAACTACGGAGTCACCTAGTGCAG,8120 fluorescence intensity (a.u.)
13,CCCCTATTTTGTTACCTCATTATTCTCGTATTCCCCTTTTCGGAGTCACCTAGTGCAG,9810 fluorescence intensity (a.u.)
14,TTCTTCTAGAGGAGGAGGAGGCGGCGGGGCGGCGGGCGAGCGGAGTCACCTAGTGCAG,17300 fluorescence intensity (a.u.)
15,TTTTTTTTTCATCGATGCTTATTTTTTCAGCCTTTACTTTCGGAGTCACCTAGTGCAG,8640 fluorescence intensity (a.u.)
16,GGATACTGCACAGCCCTTGATCACAATACAGTGCATTTCTCGGAGTCACCTAGTGCAG,9450 fluorescence intensity (a.u.)
17,GGTATCTGTTGCTGCTTGCTGGTTCTCGTGCTATTGTTCTCGGAGTCACCTAGTGCAG,19900 fluorescence intensity (a.u.)
18,GAGAACCTAATTGTGAGGCTCCTAGTTACACGACAAATCACGGAGTCACCTAGTGCAG,56300 fluorescence intensity (a.u.)
19,CGGCTCGCTCAACCATACCACCTTTTCAAATTCATTTTTCCGGAGTCACCTAGTGCAG,11600 fluorescence intensity (a.u.)
20,ATTGTTTGTCCCGTCCCTACATCACGCCAAAAGTCACAACCGGAGTCACCTAGTGCAG,11800 fluorescence intensity (a.u.)
21,CATCCGATTCCTATGTATTTCTTGCGGTCTAATCAAACGACGGAGTCACCTAGTGCAG,10200 fluorescence intensity (a.u.)

row,Sequence,binding signal
1,ACCTCGGAAAGTACGGGGTTCTCGTCGGCTGGGTGGGTGTCGGAGTCACCTAGTGCAG,11500 fluorescence intensity (a.u.)
2,TGCTTGTTCCGGTTCCTTCCCAACCCTTTTGCAAGAACACCGGAGTCACCTAGTGCAG,9120 fluorescence intensity (a.u.)
3,ACACCATTGACTTTTTAGCATATGTTTAACCGTTTGTCTTCGGAGTCACCTAGTGCAG,13900 fluorescence intensity (a.u.)
4,AAATATACAACTCTTGGACGCCCTTACATCTCTCCATTGTCGGAGTCACCTAGTGCAG,8230 fluorescence intensity (a.u.)
5,CGTTTCTTGGCTGGTTTTCTTGGGCGGCGATCGATCGATGCGGAGTCACCTAGTGCAG,8140 fluorescence intensity (a.u.)
6,CTGGTAGGATTGCTGCTTGCTTTGCCTTCACGTCATTATCCGGAGTCACCTAGTGCAG,11200 fluorescence intensity (a.u.)
7,CGGCAGTGTTCTTTTTTTTTTACACGCGTTTTTTTTTACACGGAGTCACCTAGTGCAG,10800 fluorescence intensity (a.u.)
8,AGATTTTGGGTGTGTTTGGTTGCTTGCATTGTTTTAGTCTCGGAGTCACCTAGTGCAG,9320 fluorescence intensity (a.u.)
9,TAAAACTAGTCATCCCTTCATTTTATATTATAAGTTGTTTCGGAGTCACCTAGTGCAG,8290 fluorescence intensity (a.u.)
10,ATTTGATGCCGTTGACTTTTTTAAATATGTTTAACCGTTCCGGAGTCACCTAGTGCAG,33000 fluorescence intensity (a.u.)
11,ATGCGTGTGGTTCTCCTGTCCGTTCTGTCATTTGGGTTTTCGGAGTCACCTAGTGCAG,20000 fluorescence intensity (a.u.)
12,TCCCGATATCATATTATAACCCTTCTAGAAATCTAATGTTCGGAGTCACCTAGTGCAG,8160 fluorescence intensity (a.u.)
13,ACAACCGCACATACGCCACGGCCCACTCCTCCTTCTCGCCCGGAGTCACCTAGTGCAG,9350 fluorescence intensity (a.u.)
14,GATTGGTTGTTTGTTCTGTTTTGGACATGCTTGTTAATTACGGAGTCACCTAGTGCAG,17100 fluorescence intensity (a.u.)
15,CAGGCGACCACCTCCAGCTCCGCGCCATCTCCATGTCATCCGGAGTCACCTAGTGCAG,10800 fluorescence intensity (a.u.)
16,GATTTAGTTTTAGTTTTTGTTTTTTTCCCACTTGGTTCTTCGGAGTCACCTAGTGCAG,9450 fluorescence intensity (a.u.)
17,TTGGCCATGTTAATGTTTTACTGATCATCAATTTGGTTACCGGAGTCACCTAGTGCAG,8980 fluorescence intensity (a.u.)
18,CTCTTCATTTTTTTAATAGATAGCGTCGTTGACTTTTGAACGGAGTCACCTAGTGCAG,14800 fluorescence intensity (a.u.)
19,GTGCTTGTGTGGCGCGTGTGCTTGTCACAGACTCTGCTCCCGGAGTCACCTAGTGCAG,8660 fluorescence intensity (a.u.)
20,CAGACTTTTCAGCTTCGGTTTCCCTTGTTTCTGATCTTTCCGGAGTCACCTAGTGCAG,8440 fluorescence intensity (a.u.)
21,GCGTTTTTGTCTCTCTGCTCTCTGCTGCTGCTGCTGGGTCCGGAGTCACCTAGTGCAG,11300 fluorescence intensity (a.u.)
